Test results published in PubChem BioAssay (Tox21).
Records with an inconclusive call do not appear. A call without a number means that no potency is given here. Activity calls are given as the source filed them. Unless noted, the call rests on the fitted dose curve; in most records, active means well fitted curve in the direction sought with a large enough effect in the repeat runs; inconclusive means weak or mixed curves; inactive means no such curve, though single readings can be large; an effect the other way counts as inactive or inconclusive.

Assays:
[1] = A CellTox Green Cytotoxicity Assay to monitor cytotoxicity in HepG2 cells - 8 hour (AID 1224890); details: CellTox Green fluorescence; series mostly up to 76.8 µM; further: nearly all actives have a fitted effect of over 45% in size
In short: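 HepG2 cells, 600/well, preincubated 5 h with CellTox Green dye, then exposed to Tox21 compounds in DMSO at 37 C for up to 40 h. Dead-cell DNA fluorescence read at the indicated time point.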

[2] = qHTS assay to identify small molecule antagonists of the androgen receptor (AR) signaling pathway using the MDA cell line in the presence of 0.5 nM R1881 - cell viability counter screen (AID 1259242); details: MDA-kb2 viability, CellTiter-Fluor protease fluorescence, 16 h; series mostly up to 92.4 µM; further: nearly all actives have a fitted effect of over 45% in size; further: potency means the concentration at half of the fitted maximal effect
In short: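 MDA-kb2 cells (MMTV-luciferase, AR/GR responsive) were treated with compounds plus 0.5 nM R1881 (final) for 16 hr at 37C, 0% CO2. Viability was then read in the same wells as live-cell protease fluorescence (CellTiter-Fluor, 30 min).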

[3] = target: Estrogen receptor (Homo sapiens) (UniProt P03372); experiment: qHTS assay to identify small molecule antagonists of the estrogen receptor alpha (ER-alpha) signaling pathway using the BG1 cell line in the presence of 0.1 nM 17-beta-estradiol (AID 1259244); details: VM7Luc4E2 (BG1) ERE-luciferase, antagonist mode, 0.1 nM E2, 22 h; series mostly up to 92.4 µM; further: nearly all actives have a fitted effect of over 50% in size
In short: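 VM7Luc4E2 cells (endogenous full-length ER-alpha, 4×ERE-luciferase), kept 5 days in phenol red-free, charcoal-stripped FBS medium; 4,000 cells/well. Compounds added with 0.1 nM (final) 17beta-estradiol, 22 hr at 37C; luminescence read with ONE-Glo after 30 min.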

[4] = qHTS assay to identify small molecule phospholipidosis (PLD) inducers (AID 1259344; active means well fitted curve in the direction sought with a large enough effect; an effect the other way counts as inactive or inconclusive); details: HepG2 phospholipidosis, LipidTOX Red imaging, 24 h; series mostly up to 38.3 µM
In short: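 HepG2 cells on collagen I, attached 4 h at 37 C, were co-treated with compound and LipidTOX Red dye for 24 h at 37 C, then fixed with paraformaldehyde plus Hoechst 33342 and imaged by high-content microscopy for phospholipid accumulation.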

[5] = qHTS assay to identify small molecule HDAC inhibitors (AID 1259364); details: HCT-116 HDAC-Glo I/II luminescence, 2 h; series mostly up to 92.4 µM; further: top concentration of the series differs between compounds; nearly all actives have a fitted effect of over 45% in size
In short: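 Wild-type HCT-116 cells, plated overnight at 37 C, exposed to compounds 2 hr at 37 C; luminogenic HDAC-Glo substrate then added 30 min at room temperature. Luminescence reports relative endogenous class I/II HDAC activity.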

[6] = qHTS assay to identify small molecule HDAC inhibitors - cell viability counter screen (AID 1259365); details: HCT-116 viability, CellTiter-Glo ATP luminescence, 2 h; series mostly up to 92.4 µM; further: nearly all actives have a fitted effect of over 50% in size
In short: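 CellTiter-Glo luminescence (30 min, room temperature) reported viability after a 2 h compound exposure at 37 C. Cells: wild-type HCT-116, 1,500 per well, seeded the night before.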

[7] = qHTS assay to identify small molecule agonists of the sonic hedgehog signaling (Shh) pathway - cell viability counter screen (AID 1259366); details: NIH/3T3 Gli1-Luc viability, CellTiter-Fluor, 24 h; series mostly up to 92.4 µM; further: nearly all actives have a fitted effect of over 50% in size; further: potency means the concentration at half of the fitted maximal effect
In short: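 Cytotoxicity counter screen: CellTiter-Fluor reagent added after 23 h compound exposure, then 1 h at 37C and fluorescence read. Cells were 3T3 Gli1-Luc, seeded 2,000 per well and dosed 4 h post-plating.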

[8] = qHTS assay to identify small molecule antagonists of the sonic hedgehog signaling (Shh) pathway - cell viability counter screen (AID 1259367); details: NIH/3T3 Gli1-Luc viability, CellTiter-Fluor, 24 h; series mostly up to 92.4 µM; further: nearly all actives have a fitted effect of over 55% in size; further: potency means the concentration at half of the fitted maximal effect
In short: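 NIH/3T3-derived Gli1-Luc reporter cells (2,000 per well) rested 4 hr at 37 C, then received DMSO compounds plus conditioned medium. After 23 hr of treatment, CellTiter-Fluor was added for 1 hr at 37C and fluorescence read.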

[9] = qHTS assay to identify small molecule agonists of the sonic hedgehog signaling (Shh) pathway (AID 1259368; calls by dose curve;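 further: NIH/3T3-derived 3T3Gli1-Luc cells carrying a stable Gli1-driven firefly luciferase reporter; nearly all actives have a fitted effect of over 15% in size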); details: NIH/3T3 Gli1-Luc reporter, luciferase, 24 h; series mostly up to 92.4 µM
In short: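 NIH/3T3-derived 3T3Gli1-Luc cells with stably integrated Gli1-driven firefly luciferase, 2,000 cells/well, compounds added after 4 hr. Incubated 24 hr at 37C, 5% CO2; luminescence read after 30 min with luciferase reagent at room temperature.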

[10] = qHTS assay to identify small molecule antagonists of the sonic hedgehog signaling (Shh) pathway (AID 1259369; calls by dose curve; further: nearly all actives have a fitted effect of over 45% in size; further: potency means the concentration at half of the fitted maximal effect); details: NIH/3T3 Gli1-Luc reporter, Shh antagonist, luminescence 24 h; series mostly up to 92.4 µM
In short: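 NIH/3T3-derived Gli1-Luc reporter cells plated 4 h, dosed with compound, then stimulated with conditioned medium for 24 h at 37 C. Firefly luciferase luminescence read after 30 min with detection reagent at room temperature.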

[11] = target: Estrogen receptor beta (Homo sapiens) (UniProt Q92731); experiment: qHTS assay to identify small molecule agonists of the estrogen receptor beta (ER-beta) signaling pathway (AID 1259377; active means well fitted activation curve with a large enough effect in the signal ratio in the repeat runs, not every such curve was filed as active; the % refers to the signal ratio); details: ER-beta-UAS-bla HEK293T, beta-lactamase FRET ratio, 16 h; series mostly up to 92.4 µM
In short: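 Ratiometric beta-lactamase FRET read-out came after 2 h substrate loading at room temperature. It followed 16 h compound treatment at 37C of GripTite HEK293T cells carrying a UAS-bla reporter, plated in 2% charcoal-stripped FBS medium.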

[12] = target: Estrogen receptor beta (Homo sapiens) (UniProt Q92731); experiment: qHTS assay to identify small molecule antagonists of the estrogen receptor beta (ER-beta) signaling pathway (AID 1259378; active means well fitted inhibition curve with a large enough effect in the signal ratio in the repeat runs, not every such curve was filed as active; the % refers to the signal ratio); details: ER-beta-UAS-bla HEK293T, beta-lactamase FRET ratio, 16 h; series mostly up to 92.4 µM
In short: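 ER-beta-UAS-bla HEK293T (GripTite) cells in 2% charcoal-stripped FBS medium were preincubated 6 hr at 37C, dosed with compound, then stimulated with 1 nM E2 (final) for 16 hr; beta-lactamase reporter read by B/G FRET fluorescence after 2 hr substrate loading.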

[13] = qHTS assay to identify small molecule agonists of the androgen receptor (AR) signaling pathway in the presence of an antagonist - cell viability counter screen (AID 1259379); details: MDA-kb2 viability, CellTiter-Fluor, 16 h; series mostly up to 92.4 µM; further: nearly all actives have a fitted effect of over 25% in size; further: potency means the concentration at half of the fitted maximal effect
In short: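 MDA-kb2 cells (MMTV-luciferase, AR/GR), 3,000/well, 5 h attachment, then 3.0 µM nilutamide (final) and compounds at 15 concentrations. Viability by CellTiter-Fluor fluorescence after 16 h at 37 °C, 0% CO2, in the reporter wells.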

[14] = qHTS assay to identify small molecule agonists of the estrogen receptor beta (ER-beta) signaling pathway - cell viability counter screen (AID 1259380); details: ER-beta-bla HEK293T viability, CellTiter-Glo luminescence, 16 h; series mostly up to 92.4 µM; further: nearly all actives have a fitted effect of over 30% in size; further: potency means the concentration at half of the fitted maximal effect
In short: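 ER-beta-UAS-bla HEK293T cells in medium with 2% charcoal-stripped FBS, pre-incubated 6 hr, then treated 16 hr at 37C. Cytotoxicity read in the same wells by CellTiter-Glo luminescence after 30 min at room temperature.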

[15] = qHTS assay to identify small molecule antagonists of the estrogen receptor beta (ER-beta) signaling pathway - cell viability counter screen (AID 1259382); details: ER-beta-UAS-bla HEK293T viability, CellTiter-Glo luminescence, 16 h; series mostly up to 92.4 µM; further: nearly all actives have a fitted effect of over 55% in size
In short: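 ER-beta-UAS-bla HEK293T cells in 2% charcoal-stripped FBS medium, treated with compound plus 1 nM 17-beta-estradiol for 16 h at 37C. Viability read by CellTiter-Glo luminescence after 30 min at room temperature in the same wells.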

[16] = target: Estrogen receptor (Homo sapiens) (UniProt P03372); experiment: qHTS assay to identify small molecule agonists of the estrogen receptor alpha (ER-alpha) signaling pathway in the presence of an antagonist (AID 1259383; calls by dose curve; further: top concentration of the series differs between compounds; nearly all actives have a fitted effect of over 15% in size); details: VM7Luc4E2 cells, ERE-luciferase, +ICI-182,780, 22 h; series mostly up to 92.4 µM
In short: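 VM7Luc4E2 cells express endogenous full-length ER-alpha with an ERE-luciferase reporter and were hormone-deprived for 5 days. Compounds at 15 concentrations were added with 10.0nM ICI-182,780 for 22hr at 37C. Luminescence was read with ONE-Glo.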

[17] = target: Androgen receptor (Homo sapiens) (UniProt P10275); experiment: qHTS assay to identify small molecule antagonists of the androgen receptor (AR) signaling pathway using the MDA cell line in the presence of 0.5 nM R1881 (AID 1259243); details: MDA-kb2 MMTV-luciferase, R1881 0.5 nM, 16 h; series mostly up to 92.4 µM; further: nearly all actives have a fitted effect of over 50% in size
In short: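 MDA-kb2 cells (MMTV-luciferase, responsive to AR and GR) at 3,000/well, rested 5 h at 37C, 0% CO2, then given compounds plus 0.5 nM R1881 (final) for 16 hr. Luciferase read with ONE-Glo after 30 min at room temperature.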

[18] = target: Androgen receptor (Homo sapiens) (UniProt P10275); experiment: qHTS assay to identify small molecule agonists of the androgen receptor (AR) signaling pathway in the presence of an antagonist (AID 1259381; calls by dose curve; further: nearly all actives have a fitted effect of over 15% in size); details: MDA-kb2 MMTV-luciferase, AR agonist + nilutamide, 16 h; series mostly up to 92.4 µM
In short: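 MDA-kb2 cells carrying MMTV-luciferase (AR/GR responsive), 3,000 cells/well, co-treated with 3.0 uM nilutamide final. Compounds at 15 concentrations, 16 hr at 37C without CO2. Luciferase luminescence read after 30 min with ONE-Glo.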

[19] = qHTS assay to identify small molecule agonists or antagonists of the thyroid stimulating hormone receptor (TSHR) signaling pathway - wild type cell line counter screen (AID 1259384; calls by dose curve); details: HEK293 wild type, cAMP HTRF counter-screen, hits give high values; series mostly up to 92.4 µM
In short: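 Wild-type HEK293 cells were plated 18 h at 37 C/5% CO2, pin-dosed with compound plus Ro20-1724 medium, held 30 min at room temperature, then given cAMP-d2 and anti-cAMP-cryptate; fluorescence was read after 1 h. Fifteen concentrations, triplicate.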

[20] = qHTS assay to identify small molecule antagonists of the estrogen receptor alpha (ER-alpha) signaling pathway using the BG1 cell line in the presence of 0.1 nM 17-beta-estradiol - cell viability counter screen (AID 1259241); details: VM7Luc4E2 (BG1) viability, CellTiter-Fluor protease, 22 h, 0.1 nM estradiol agonist added; series mostly up to 92.4 µM; further: nearly all actives have a fitted effect of over 40% in size; further: potency means the concentration at half of the fitted maximal effect
In short: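 Cytotoxicity counter-screen: live-cell protease activity measured by fluorescence (30 min reagent step) in the same wells. Cells were VM7Luc4E2 with endogenous ER-alpha and ERE-driven luciferase, treated 22 hr at 37C alongside 0.1 nM 17beta-estradiol final.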

Androgen receptor (Homo sapiens), sequence (P10275 whole entry, looked up): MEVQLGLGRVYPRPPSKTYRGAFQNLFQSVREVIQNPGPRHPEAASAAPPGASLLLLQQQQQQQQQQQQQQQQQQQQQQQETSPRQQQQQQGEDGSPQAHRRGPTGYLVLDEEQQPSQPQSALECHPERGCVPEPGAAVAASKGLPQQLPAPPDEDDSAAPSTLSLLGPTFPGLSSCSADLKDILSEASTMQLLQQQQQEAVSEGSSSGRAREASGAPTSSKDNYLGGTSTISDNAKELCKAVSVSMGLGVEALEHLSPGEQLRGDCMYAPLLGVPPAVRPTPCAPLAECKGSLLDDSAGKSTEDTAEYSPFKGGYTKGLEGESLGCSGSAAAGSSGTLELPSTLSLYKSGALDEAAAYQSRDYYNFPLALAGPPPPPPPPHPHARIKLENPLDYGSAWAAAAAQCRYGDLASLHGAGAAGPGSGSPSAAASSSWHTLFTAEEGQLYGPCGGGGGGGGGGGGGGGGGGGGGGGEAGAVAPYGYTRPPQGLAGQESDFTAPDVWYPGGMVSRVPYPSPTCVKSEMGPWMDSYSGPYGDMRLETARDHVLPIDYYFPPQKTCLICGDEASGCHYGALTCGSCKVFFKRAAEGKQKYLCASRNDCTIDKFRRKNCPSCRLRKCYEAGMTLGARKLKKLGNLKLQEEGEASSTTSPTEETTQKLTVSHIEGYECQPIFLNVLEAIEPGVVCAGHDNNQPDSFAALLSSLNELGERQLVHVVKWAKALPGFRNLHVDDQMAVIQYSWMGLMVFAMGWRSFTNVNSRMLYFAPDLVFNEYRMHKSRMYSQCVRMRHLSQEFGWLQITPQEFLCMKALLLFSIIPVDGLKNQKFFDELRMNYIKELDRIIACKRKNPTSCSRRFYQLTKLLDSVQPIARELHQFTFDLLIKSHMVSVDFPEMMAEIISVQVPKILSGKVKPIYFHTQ
Estrogen receptor beta (Homo sapiens), sequence (Q92731 whole entry, looked up): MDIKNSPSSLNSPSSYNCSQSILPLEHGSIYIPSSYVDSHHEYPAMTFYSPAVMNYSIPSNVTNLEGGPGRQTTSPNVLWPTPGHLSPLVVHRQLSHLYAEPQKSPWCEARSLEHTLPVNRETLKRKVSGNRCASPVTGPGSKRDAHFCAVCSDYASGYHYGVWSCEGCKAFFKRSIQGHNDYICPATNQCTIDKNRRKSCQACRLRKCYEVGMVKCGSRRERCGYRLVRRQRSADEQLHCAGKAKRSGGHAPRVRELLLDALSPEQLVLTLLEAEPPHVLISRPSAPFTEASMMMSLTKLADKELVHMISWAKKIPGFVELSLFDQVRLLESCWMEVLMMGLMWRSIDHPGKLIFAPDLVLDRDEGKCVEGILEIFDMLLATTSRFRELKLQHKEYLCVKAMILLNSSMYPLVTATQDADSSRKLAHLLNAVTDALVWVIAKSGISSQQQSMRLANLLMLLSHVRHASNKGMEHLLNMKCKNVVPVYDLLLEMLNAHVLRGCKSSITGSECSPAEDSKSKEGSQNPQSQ
Estrogen receptor (Homo sapiens), sequence (P03372 whole entry, looked up): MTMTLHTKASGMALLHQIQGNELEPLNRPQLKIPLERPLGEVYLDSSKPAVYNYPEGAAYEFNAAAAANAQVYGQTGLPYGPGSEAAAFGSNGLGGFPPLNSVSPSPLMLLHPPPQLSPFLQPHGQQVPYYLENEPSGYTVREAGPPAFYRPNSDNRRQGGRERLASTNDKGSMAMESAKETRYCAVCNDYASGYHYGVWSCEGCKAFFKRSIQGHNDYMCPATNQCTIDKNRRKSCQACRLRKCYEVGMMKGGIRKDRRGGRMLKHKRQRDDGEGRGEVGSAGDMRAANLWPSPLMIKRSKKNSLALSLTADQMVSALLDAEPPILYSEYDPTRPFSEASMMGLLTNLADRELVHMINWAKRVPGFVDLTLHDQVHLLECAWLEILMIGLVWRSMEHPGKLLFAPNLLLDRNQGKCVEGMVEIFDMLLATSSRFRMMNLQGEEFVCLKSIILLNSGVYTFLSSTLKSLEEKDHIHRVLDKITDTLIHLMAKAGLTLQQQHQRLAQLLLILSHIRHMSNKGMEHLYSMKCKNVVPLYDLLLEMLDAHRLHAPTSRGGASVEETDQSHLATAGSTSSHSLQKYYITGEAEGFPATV

| Structure (SMILES) | Potency [1] | Potency [2] | Potency [3] | outcome [4] | Potency [5] | Potency [6] | Potency [7] | Potency [8] | Potency [9] | Potency [10] | Potency [11] | Potency [12] | Potency [13] | Potency [14] | Potency [15] | Potency [16] | Potency [17] | Potency [18] | outcome [19] | Potency [20] |
| --- | --- | --- | --- | --- | --- | --- | --- | --- | --- | --- | --- | --- | --- | --- | --- | --- | --- | --- | --- | --- |
| CCCCCCCCCC(=O)O[C@H]1CC[C@H]2[C@@H]3CCC4=CC(=O)CC[C@@H]4[C@H]3CC[C@]12C | inactive | inactive | inactive | inactive | inactive | inactive | inactive | inactive | inactive | inactive | inactive | inactive | inactive | inactive | inactive | – | – | – | – | – |
| O=NN1CCNCC1 | inactive | inactive | inactive | – | inactive | inactive | inactive | inactive | inactive | inactive | – | – | inactive | inactive | inactive | inactive | – | – | – | – |
| NS(=O)(=O)C(F)(F)C(F)(F)C(F)(F)C(F)(F)C(F)(F)C(F)(F)C(F)(F)C(F)(F)F | inactive | inactive | inactive | – | inactive | inactive | inactive | inactive | inactive | inactive | inactive | – | inactive | 68.6 µM (active) | – | inactive | inactive | inactive | inactive | – |
| Sc1ccccc1Cl | – | inactive | inactive | – | inactive | inactive | inactive | inactive | inactive | inactive | – | – | inactive | inactive | inactive | – | inactive | inactive | inactive | inactive |
| O=C(O)CC(Cl)C(=O)O (configuration not stated) | inactive | inactive | – | – | inactive | inactive | inactive | inactive | – | inactive | inactive | inactive | inactive | inactive | inactive | – | – | – | inactive | – |
| CC(C)(C)c1cc([N+](=O)[O-])cc([N+](=O)[O-])c1O | – | 12.2 µM (active) | – | – | – | inactive | 21.6 µM (active) | 24.3 µM (active) | inactive | 6.84 µM (active) | inactive | – | 15.3 µM (active) | – | inactive | – | – | – | inactive | 13.6 µM (active) |
| C=CC(=O)OC(C)(C)C | inactive | inactive | – | – | inactive | inactive | inactive | inactive | inactive | inactive | inactive | inactive | inactive | inactive | inactive | – | – | – | inactive | – |
